Experiment [1] can be described thus: Cell Viability - BJ (AID 421; calls by dose curve;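 further: potency means the concentration at half of the fitted maximal effect; cells exposed to compound for 40 hours at 37 °C before readout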). Conditions: BJ fibroblast viability, qHTS. In short, it runs like this: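 Quantitative HTS: ATP depletion in BJ cells after 40 hr compound exposure in complete culture medium, detected with CellTiter-Glo; AC50 from standard Hill fits.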
(In general: Quantitative high-throughput screening tests each substance at several concentrations.)

A short description of experiment [2]: Cell Viability - Jurkat (AID 426;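 active means dose-dependent loss of cell ATP signal giving a full or clear fitted curve, ranked by lower potency value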; further: potency means the concentration at half of the fitted maximal effect). Particulars: qHTS. In short, it runs like this: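 Jurkat (clone E6-1, human T-cell leukemia) cells, 5000/well in complete medium, were exposed to compound for 40 hr at 37 °C. Viability was read as intracellular ATP by CellTiter-Glo luminescence; AC50 came from Hill fits of concentration-response data.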
Experiment [3] in a line: Cell Viability - SK-N-SH (AID 435; calls by dose curve; further: potency means the concentration at half of the fitted maximal effect). Particulars: SK-N-SH neuroblastoma cell viability qHTS. In short, it runs like this: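 qHTS cytotoxicity: CellTiter-Glo ATP luminescence after 40 h compound exposure of human neuroblastoma SK-N-SH cells at 37 °C. AC50 derived by Hill-equation fitting, with DMSO as basal and 100 uM tamoxifen as full inhibition.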
The nature of experiment [4]: Cell Viability - N2a (AID 540).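 Further: plate controls were DMSO alone for no effect and tamoxifen control for full effect; nearly all actives have a fitted effect of over 45% in size.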 Conditions: N2a mouse neuroblastoma cell viability; activity change, negative = cytotoxicity: at 92.2 µM (top of the series). The method, boiled down: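 Mouse neuroblastoma N2a cells (1500/well) were preincubated 5 hr at 37 °C, then exposed to compounds for 40 hr at 37 °C in complete medium. Viability was read as intracellular ATP by CellTiter-Glo luminescence; AC50 from Hill fits.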

The nature of experiment [5]: Cell Viability - HUV-EC-C (AID 542). Further: on the % scale 0 is the no-effect control and ±100 the full control effect; nearly all actives have a fitted effect of over 35% in size. In short, it runs like this:
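HUV-EC-C normal human vascular endothelial cells, 1000 cells/well, pre-incubated 5 hr at 37 °C, then exposed to compounds for 40 hr at 37 °C in complete medium. Viability measured as intracellular ATP by CellTiter-Glo luminescence; AC50 from Hill fits.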

The nature of experiment [6]: Cell Viability - SH-SY5Y (AID 544).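 Further: 0% = DMSO alone and -100% = 100 µM tamoxifen; nearly all actives have a fitted effect of over 55% in size.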 Particulars: SH-SY5Y neuroblastoma cell viability; viability change, negative = cytotoxic: at 92.2 µM (top of the series). In short, it runs like this: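 Human neuroblastoma SH-SY5Y cells (1500/well) in complete medium were exposed to compounds for 40 hr at 37 °C; intracellular ATP was then quantified by CellTiter-Glo luminescence after 20 min at room temperature. AC50 came from Hill-equation concentration-response fits.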

Experiment [7] in a line: Cell Viability - Renal Proximal Tubule (AID 545).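 Further: 0% = DMSO only and -100% = 100 µM tamoxifen; nearly all actives have a fitted effect of over 40% in size.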 The method, boiled down:
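Viability taken as intracellular ATP (CellTiter-Glo luminescence) after 40 hr, 37 °C compound treatment of primary proximal tubule cells from rat kidney, 1000 cells/well; Hill-equation fits of qHTS concentration-response data gave AC50.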

Experiment [8] can be described thus: Cell Viability - Mesenchymal (AID 546).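 Further: cells exposed to compound for 40 hours before reading; 0% = DMSO only and -100% = 100 µM tamoxifen.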 The method, boiled down:
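Normal human renal glomerulus-derived kidney mesenchymal cells, 1000 per well in complete medium, were treated with compounds for 40 hr at 37 °C. Viability was read as intracellular ATP by CellTiter-Glo luminescence; AC50 values came from Hill-equation fits of qHTS concentration-response data.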

In experiment [9] the target is Cytochrome P450 3A4 (Homo sapiens) (UniProt P08684). As to the kind of experiment: qHTS Assay for Inhibitors and Substrates of Cytochrome P450 3A4 (AID 884). Further: nearly all actives have a fitted effect of over 50% in size. Further: potency means the concentration at half of the fitted maximal effect. In short, it runs like this:
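20 nM human CYP3A4 with 25 uM Luciferin-PPXE (at KM) in 200 mM KPO4, preincubated 10 min with compound; NADPH regeneration started a 60 min RT reaction. Luciferin detected by luminescence, normalized to 57 uM ketoconazole as full inhibition.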

The target in experiment [10] is Glucocorticoid receptor (Homo sapiens) (UniProt P04150). As to the kind of experiment: qHTS assay for small molecule agonists of glucocorticoid receptor signaling (AID 588532; active means well fitted curve in the direction sought with a large enough effect in the signal ratio, with a control signal flat; the % refers to the signal ratio;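 further: 100% = dexamethasone at 0.1 µM and 0% = DMSO only wells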). Conditions: HeLa MMTV-bla, beta-lactamase ratio, agonist, 18 h; stronger effect = higher value; percent of dexamethasone control, DMSO zero. The method, boiled down:
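Stimulation of a glucocorticoid response element-driven beta-lactamase gene was measured in HeLa cells. Responses were scaled between DMSO basal and 0.1 uM dexamethasone, then fitted for half-maximal stimulation.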

Experiment [11] can be described thus: qHTS assay for small molecule agonists of retinoid X receptor alpha signaling (AID 588544). Conditions: HEK293T RXRa-UAS-bla, beta-lactamase reporter, 18 h; 530 nm emission.
The target of experiment [12] is Thyroid hormone receptor beta (Homo sapiens) (UniProt P10828). As to the kind of experiment: qHTS assay for small molecule agonists of thyroid hormone receptor beta signaling (AID 588545; calls by dose curve;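 further: 0% = DMSO only and 100% = 10 nM T3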). The method, boiled down:
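TR-UAS-bla-GripTite HEK 293 cells in medium with 2% charcoal/dextran FBS, 0.1 mM NEAA and 1 mM sodium pyruvate were treated with titrated compounds for 18 hrs at 37 C. Beta-lactamase reporter was read with CCF4 dye (ex 405, em 460/530 nm); EC50 from Hill fits.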

The nature of experiment [13]: qHTS assay for small molecule antagonists of retinoid X receptor alpha signaling (AID 588546; active means well fitted inhibition curve with a large enough effect in the signal ratio, with a control signal flat, not every such curve was filed as active; the % refers to the signal ratio;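 further: cells stimulated with 9-cis-retinoic acid as agonist; on the % scale 0 is the no-effect control and ±100 the full control effect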). Conditions: HEK293T RXRa-UAS-bla, beta-lactamase ratio, antagonist mode; measured here: W530 green channel, cytotoxicity proxy. The method, boiled down:
(§1)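 Beta-lactamase reporter inhibition, read as CCF4 fluorescence ratio (ex 405, em 460/530 nm) after 2 h at RT. HEK293T UAS-bla cells, 2500/well, were stimulated with 9-cis-RA at 500 or 100 nM final alongside test compound for 18 h at 37 C.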

For experiment [14], the target named is Retinoic acid receptor RXR-alpha (Homo sapiens) (UniProt P19793). The description is as above. Conditions: HEK293T RXRa-UAS-bla, beta-lactamase ratio, antagonist mode. The method, boiled down:
as §1

In experiment [15] the target is Thyroid hormone receptor beta (Homo sapiens) (UniProt P10828). As to the kind of experiment: qHTS assay for small molecule antagonists of thyroid hormone receptor beta signaling (AID 588547; active means well fitted inhibition curve with a large enough effect in the signal ratio, with a control signal flat, not every such curve was filed as active; the % refers to the signal ratio;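 further: cells stimulated with 0.4 nM T3 agonist during compound exposure; on the % scale 0 is the no-effect control and ±100 the full control effect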). Conditions: TR-UAS-bla HEK293, beta-lactamase ratio, antagonist mode, 18 h. In short, it runs like this: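 TR-UAS-bla GripTite HEK293 cells in 2% charcoal/dextran FBS medium were preincubated 4 h at 37 C, given compound (0.59 nM to 92 uM) plus 0.4 nM T3 (final) for 18 h, then CCF4 for 2 h at RT; Hill fit gave IC50.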
Thyroid hormone receptor beta (Homo sapiens), sequence (P10828 whole entry, looked up): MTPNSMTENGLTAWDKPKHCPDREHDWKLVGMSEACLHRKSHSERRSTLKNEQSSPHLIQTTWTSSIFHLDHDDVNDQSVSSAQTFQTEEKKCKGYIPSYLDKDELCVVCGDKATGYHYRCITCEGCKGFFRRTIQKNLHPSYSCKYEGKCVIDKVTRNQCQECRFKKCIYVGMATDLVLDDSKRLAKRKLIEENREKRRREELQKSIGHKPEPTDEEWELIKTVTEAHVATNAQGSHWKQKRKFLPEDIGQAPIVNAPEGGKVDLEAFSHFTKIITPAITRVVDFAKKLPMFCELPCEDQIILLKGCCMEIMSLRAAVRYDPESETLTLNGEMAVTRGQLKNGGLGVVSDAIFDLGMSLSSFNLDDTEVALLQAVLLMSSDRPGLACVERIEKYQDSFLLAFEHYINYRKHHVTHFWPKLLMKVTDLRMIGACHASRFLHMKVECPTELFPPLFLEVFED

Results on 3 compounds are retold here after PubChem BioAssay (NCATS).

Several values for one entry are separate records, joined by “and”; a condition that tells them apart may be missing. Identical values can stand only once. Inconclusive results are not listed. Activity calls are given as the source filed them. Unless noted, the call rests on the fitted dose curve; in most records, active means well fitted curve in the direction sought with a large enough effect; inconclusive means small, poorly fitted or top-dose-only effect, or another doubt; inactive means no such curve, though single readings can be large; an effect the other way counts as inactive or inconclusive.

Cytochrome P450 3A4 (Homo sapiens), sequence (P08684 whole entry, looked up): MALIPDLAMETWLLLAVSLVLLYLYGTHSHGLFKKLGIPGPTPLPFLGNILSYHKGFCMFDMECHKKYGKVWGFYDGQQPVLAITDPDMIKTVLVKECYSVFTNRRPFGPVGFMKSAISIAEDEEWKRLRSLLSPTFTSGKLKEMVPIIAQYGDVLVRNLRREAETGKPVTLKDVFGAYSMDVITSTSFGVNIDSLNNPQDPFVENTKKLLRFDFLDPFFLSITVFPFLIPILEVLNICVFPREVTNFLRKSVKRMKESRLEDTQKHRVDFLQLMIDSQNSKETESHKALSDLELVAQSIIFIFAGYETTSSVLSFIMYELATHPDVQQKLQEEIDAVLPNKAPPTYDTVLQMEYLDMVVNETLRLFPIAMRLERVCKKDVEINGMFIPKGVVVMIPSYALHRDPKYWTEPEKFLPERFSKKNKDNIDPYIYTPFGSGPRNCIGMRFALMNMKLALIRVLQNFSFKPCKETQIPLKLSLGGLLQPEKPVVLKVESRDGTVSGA
Glucocorticoid receptor (Homo sapiens), sequence (P04150 whole entry, looked up): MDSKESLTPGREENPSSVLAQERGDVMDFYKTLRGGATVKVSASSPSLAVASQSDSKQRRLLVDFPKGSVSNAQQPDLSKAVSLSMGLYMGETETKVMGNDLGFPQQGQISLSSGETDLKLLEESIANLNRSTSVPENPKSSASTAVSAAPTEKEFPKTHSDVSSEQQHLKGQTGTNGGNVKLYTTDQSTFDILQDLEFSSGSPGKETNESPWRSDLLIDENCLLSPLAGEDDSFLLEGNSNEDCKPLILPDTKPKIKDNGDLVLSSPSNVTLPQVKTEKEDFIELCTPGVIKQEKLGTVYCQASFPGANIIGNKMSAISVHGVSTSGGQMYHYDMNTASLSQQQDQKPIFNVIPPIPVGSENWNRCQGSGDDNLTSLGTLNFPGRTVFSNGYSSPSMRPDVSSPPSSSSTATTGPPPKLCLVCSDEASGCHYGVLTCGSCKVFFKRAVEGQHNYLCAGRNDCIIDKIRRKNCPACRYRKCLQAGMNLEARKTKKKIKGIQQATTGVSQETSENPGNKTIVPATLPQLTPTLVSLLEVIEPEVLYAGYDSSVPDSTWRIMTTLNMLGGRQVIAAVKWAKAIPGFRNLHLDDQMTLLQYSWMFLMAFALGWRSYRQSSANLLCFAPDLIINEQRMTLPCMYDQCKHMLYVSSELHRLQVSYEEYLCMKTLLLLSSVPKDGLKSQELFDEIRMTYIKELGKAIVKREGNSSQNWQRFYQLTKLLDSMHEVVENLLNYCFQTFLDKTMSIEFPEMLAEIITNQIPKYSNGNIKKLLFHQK
Retinoic acid receptor RXR-alpha (Homo sapiens), sequence (P19793 whole entry, looked up): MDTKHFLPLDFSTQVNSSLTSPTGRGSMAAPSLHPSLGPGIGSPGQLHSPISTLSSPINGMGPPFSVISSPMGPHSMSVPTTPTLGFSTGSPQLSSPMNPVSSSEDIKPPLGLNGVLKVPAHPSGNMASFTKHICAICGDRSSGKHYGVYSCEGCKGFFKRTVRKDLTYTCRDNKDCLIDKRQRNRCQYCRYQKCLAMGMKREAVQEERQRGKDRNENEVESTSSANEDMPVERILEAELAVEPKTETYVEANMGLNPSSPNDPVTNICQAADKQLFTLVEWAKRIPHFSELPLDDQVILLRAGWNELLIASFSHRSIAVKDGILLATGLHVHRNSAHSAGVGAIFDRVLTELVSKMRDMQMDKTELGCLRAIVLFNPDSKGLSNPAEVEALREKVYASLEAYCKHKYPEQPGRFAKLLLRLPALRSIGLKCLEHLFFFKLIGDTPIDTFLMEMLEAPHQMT

Take `NC1CCC(CC2CCC(N)CC2)CC1` (stereo not given): the Potency in experiment [1], in experiment [2] and in experiment [3] was > 92 µM (inactive) throughout. The Potency entry in experiment [4], in experiment [5], in experiment [6], in experiment [8], in [9] and in experiment [12] was “inactive” in each case. For the same compound, the outcome in experiment [7] was inactive. The activation in experiment [10] was 2.97% (inactive) and -18.9% (inactive). The max response was 8.4% in [11]; 2.2% and -10.5% in experiment [13]; -0.208% (inactive) and 1.62% (inactive) in experiment [14]. Further, the activity change % (negative = inhibition) in experiment [15] is 7.19% (inactive).
Turning to `O=C(O)CCl`, the Potency in [1], in [2] and in experiment [3] was > 92 µM (inactive) throughout. For the same compound, the Potency result in [4], in [5], in [6], in experiment [8], in experiment [9] and in experiment [12] was “inactive” in each case. In experiment [7], the outcome was inactive. Moreover, the activation in experiment [10] is 1.7% (inactive). The max response was -10.2% in [11], 1.14% in experiment [13] and -2.41% (inactive) in experiment [14]. Also, the activity change % (negative = inhibition) in experiment [15] was -0.364% (inactive).
Take `Cc1ccc(N=C=O)cc1N=C=O`: the Potency in experiment [1] is > 92 µM (inactive); in experiment [2], > 92 µM (inactive); in experiment [3], > 92 µM (inactive); in experiment [9] it was 15.8 µM (active). Moreover, the Potency result in [4], in [5], in experiment [6], in [8] and in experiment [12] was “inactive” each time. In addition, in [7], the compound was classed as inactive. For the same compound, the activation in experiment [10] is 4.9% (inactive) and -2.62% (inactive). Besides, the max response was -4.25% and -19.3% in [11]; 4.82% and -6.24% in [13]; 6.03% (inactive) and 0.743% (inactive) in experiment [14]. In [15], the activity change % (negative = inhibition) is -8.5% (inactive).
